According to PubChem BioAssay (NCATS):
Values joined by “and” are separate entries in the source; they are usually repeats but may differ in a detail not shown here. Equal entries are not always repeated. Records with an inconclusive call do not appear. Active and inactive are the calls of the source. Unless noted, calls follow the shape of the dose curve; as a rule, active = well fitted curve in the direction sought with a large enough effect; inconclusive = small, poorly fitted or top-dose-only effect, or another doubt; inactive = no such curve, though single readings can be large; an effect the other way counts as inactive or inconclusive.

Assays:
[1] = qHTS assay for small molecule activators of the p53 signaling pathway (AID 651743; active = well fitted activation curve with a large enough effect in the signal ratio, not every such curve was filed as active; the % refers to the signal ratio; also: series mostly up to about 92 µM; % of control where 0% means no effect); conditions: HCT-116 p53RE-bla, beta-lactamase FRET ratio, 16 h; activation: hits give high values
Outline: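 Screen for p53 pathway agonists uses stably transfected p53RE-bla HCT-116 cells, 4,000 per well, treated 16 h at 37 C with compounds in DMSO.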

[2] = target: Peroxisome proliferator-activated receptor alpha (Homo sapiens) (UniProt Q07869); experiment: qHTS assay for small molecule agonists of the peroxisome proliferator-activated receptor alpha (PPARalpha) signaling pathway (AID 651778); conditions: PathHunter PPARalpha complementation, chemiluminescence, 6 h; hits give high values; also: % of control where 0% means no effect
Sequence of Peroxisome proliferator-activated receptor alpha (Homo sapiens) (Q07869 whole entry, looked up): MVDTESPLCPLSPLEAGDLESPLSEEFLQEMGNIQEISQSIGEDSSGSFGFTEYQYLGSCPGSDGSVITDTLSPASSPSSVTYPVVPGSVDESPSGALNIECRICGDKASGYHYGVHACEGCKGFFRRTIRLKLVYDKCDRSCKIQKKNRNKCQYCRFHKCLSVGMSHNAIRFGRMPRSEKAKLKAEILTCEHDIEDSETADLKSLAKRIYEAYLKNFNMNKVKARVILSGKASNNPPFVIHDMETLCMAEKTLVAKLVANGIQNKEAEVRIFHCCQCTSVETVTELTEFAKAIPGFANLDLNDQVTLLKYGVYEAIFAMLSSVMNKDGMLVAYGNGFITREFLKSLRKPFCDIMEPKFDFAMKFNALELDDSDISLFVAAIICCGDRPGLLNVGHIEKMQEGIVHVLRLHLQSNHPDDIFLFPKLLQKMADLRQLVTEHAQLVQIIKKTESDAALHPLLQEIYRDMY
Outline: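 Chemiluminescence from complemented enzyme reported PPARalpha activation in cells after 6 hr of compound treatment at 37 C. The detection reagent was incubated for 60 min at room temperature, and compounds were scored as agonists.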

[3] = qHTS assay for small molecule agonists of the antioxidant response element (ARE) signaling pathway measured by Nrf2-dependant transcriptional activity (AID 720636; active = well fitted curve in the direction sought with a large enough effect in the repeat runs; an effect the other way counts as inactive or inconclusive;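 also: HepG2 cells with an ARE-driven luciferase reporter; % of control where 0% means no effect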)
Outline: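 First, ARE-luc HepG2 cells attached for 6 hr at 37 C in 1% dialyzed FBS medium. Next, compound or DMSO was added and incubated 16 hr. Finally, ONE-Glo reagent was added and luminescence measured after 30 min.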

[4] = qHTS assay for small molecule agonists of the antioxidant response element (ARE) signaling pathway measured by Nrf2-dependant transcriptional activity - cell viability counter screen (AID 720653; active = well fitted curve in the direction sought with a large enough effect in the repeat runs; an effect the other way counts as inactive or inconclusive; also: % is scaled to controls: 0 for no effect and ±100 for the full control effect); conditions: ARE-bla HepG2 viability, CellTiter-Glo ATP luminescence, 16 h; hits give low values
Outline: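 Cytotoxicity counter screen: intracellular ATP quantified by CellTiter-Glo luminescence in the same ARE-bla HepG2 plates, after 16 h compound exposure and a 2 h beta-lactamase substrate step.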

[5] = qHTS assay for environmental chemicals that activate the Aryl hydrocarbon Receptor (AhR) signaling pathway (AID 651777); conditions: 1A2-DRE human hepatoma cells, luciferase, 24 h; activation: hits give high values; also: % of control where 0% means no effect; nearly all actives have a fitted effect of over 15% in size
Outline: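 AhR activation is scored as a rise in luciferase from a stable DRE–CYP1A2 promoter construct in human hepatoma cells. Treatment lasts 24 hr at 37 C; detection uses One-Glo after 30 min at room temperature.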

[6] = qHTS assay for small molecule agonists of the antioxidant response element (ARE) signaling pathway (AID 651741; active = well fitted activation curve with a large enough effect in the signal ratio; the % refers to the signal ratio; also: potency is read from the fitted curve at half-maximal effect; as to activation: % of control where 0% means no effect)
Outline: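 Seeding 2,000 ARE-bla HepG2 cells per well preceded a 5 h incubation at 37 C/5% CO2 and a 16 h compound exposure at 37 C. Beta-lactamase reporter activity was then quantified by fluorescence after 2 h with LiveBLAzer B/G FRET substrate.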

[7] = qHTS assay for small molecule disruptors of the mitochondrial membrane potential - 1 hr assay (AID 651754; calls by dose curve; also: % is scaled to controls: 0 for no effect and ±100 for the full control effect; nearly all actives have a fitted effect of over 35% in size)
Outline: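 HepG2 cells, attached overnight at 37C, were exposed to compound or DMSO vehicle for 1 hr at 37C, 5% CO2, then stained with Mito-MPS dye for 30 min. Red aggregate versus green monomer fluorescence reports membrane potential.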

[8] = qHTS assay for small molecule disruptors of the mitochondrial membrane potential - 5 hr assay (AID 651755; calls by dose curve; also: % is scaled to controls: 0 for no effect and ±100 for the full control effect; nearly all actives have a fitted effect of over 40% in size)
Outline: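 HepG2, 2,000 cells/well, overnight attach; cpd or DMSO 5 hr, 37C/5% CO2; Mito-MPS 30 min 37C; fluor 490/535 + 540/590 nm.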

[9] = target: Tumor necrosis factor (Homo sapiens) (UniProt P01375); experiment: qHTS assay to identify small molecules that stimulate Tumor Necrosis Factor-alpha (TNF-alpha) secretion (AID 651757; active = well fitted curve in the direction sought with a large enough effect in the signal ratio; the % refers to the signal ratio; also: potency is read from the fitted curve at half-maximal effect)
Sequence of Tumor necrosis factor (Homo sapiens) (P01375 whole entry, looked up): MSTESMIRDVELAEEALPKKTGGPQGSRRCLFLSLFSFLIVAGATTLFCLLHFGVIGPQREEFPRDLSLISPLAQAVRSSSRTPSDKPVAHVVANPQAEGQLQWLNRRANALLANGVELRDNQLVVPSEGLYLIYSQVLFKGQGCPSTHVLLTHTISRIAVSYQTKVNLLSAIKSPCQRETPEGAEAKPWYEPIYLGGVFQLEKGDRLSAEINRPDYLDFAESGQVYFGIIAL
Outline: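 THP-1 cells were exposed to compounds for 17 hrs at 37 C, after which secreted TNF-alpha was measured by homogeneous HTRF (TR-FRET) using cryptate- and XL665-labeled anti-TNF-alpha antibodies, read after 3 hr at room temperature.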

[10] = qHTS assay to identify small molecules that stimulate interleukin-8 (IL-8) secretion (AID 651758; active = well fitted activation curve with a large enough effect in the signal ratio; the % refers to the signal ratio; also: 0% is about no effect)
Outline: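 Secreted IL-8 measured by TR-FRET sandwich (cryptate and XL665 antibodies) from THP-1 cells exposed to compound overnight (16 hrs, 37 C).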

[11] = target: Nuclear receptor ROR-gamma (Homo sapiens) (UniProt P51449); experiment: qHTS assay for small molecule antagonists of the retinoid-related orphan receptor gamma (ROR-gamma) signaling pathway (AID 651802); also: nearly all actives have a fitted effect of over 60% in size; also: potency is read from the fitted curve at half-maximal effect
Sequence of Nuclear receptor ROR-gamma (Homo sapiens) (P51449 whole entry, looked up): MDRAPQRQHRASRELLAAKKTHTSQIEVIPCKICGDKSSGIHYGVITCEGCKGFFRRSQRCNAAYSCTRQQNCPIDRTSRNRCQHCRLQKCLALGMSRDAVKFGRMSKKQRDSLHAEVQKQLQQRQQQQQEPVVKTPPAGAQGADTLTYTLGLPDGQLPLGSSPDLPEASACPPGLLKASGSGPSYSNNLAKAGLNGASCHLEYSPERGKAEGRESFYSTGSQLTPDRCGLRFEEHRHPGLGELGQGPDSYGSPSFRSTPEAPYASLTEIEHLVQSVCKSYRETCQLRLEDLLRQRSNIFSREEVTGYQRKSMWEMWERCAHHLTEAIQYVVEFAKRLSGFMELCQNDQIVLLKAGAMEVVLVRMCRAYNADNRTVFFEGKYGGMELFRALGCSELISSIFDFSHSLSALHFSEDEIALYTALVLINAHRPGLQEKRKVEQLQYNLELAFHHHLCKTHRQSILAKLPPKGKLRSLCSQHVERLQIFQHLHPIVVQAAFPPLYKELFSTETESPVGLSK
Outline: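 CHO cells carrying TET-inducible ROR-gamma and an ROR response element–luciferase reporter were exposed to compound, then induced with doxycycline. After 16hr at 37C, luminescence was read; lower signal indicates antagonism.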

[12] = qHTS assay for small molecule antagonists of the retinoid-related orphan receptor gamma (ROR-gamma) signaling pathway - cell viability counter screen (AID 720652; active = well fitted curve in the direction sought with a large enough effect in the repeat runs; an effect the other way counts as inactive or inconclusive;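 also: series mostly up to about 92 µM; compound exposure lasted 16 hr before ATP read; % is scaled to controls: 0 for no effect and ±100 for the full control effect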)
Outline: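 Counter screen in CHO cells carrying TET-inducible ROR-gamma and an ROR response element-luciferase reporter; cells plated 5 hr, compound pinned, doxycycline added, then 16 hr at 37 C. Viability read as intracellular ATP by CellTiter-Glo luminescence.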

[13] = qHTS assay for small molecule activators of the nuclear factor-kappa B (NF-kB) signaling pathway (AID 651749; active = well fitted activation curve with a large enough effect in the signal ratio; the % refers to the signal ratio; also: series mostly up to about 77 µM; % of control where 0% means no effect); conditions: NF-kB-bla ME-180 cells, beta-lactamase FRET ratio, 16 h; hits give high values
Outline: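 Stably transfected ME-180 line; NF-kB response element upstream of beta-lactamase. Treatment: compound or DMSO, 16 hr. Detection: fluorescent FRET substrate.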

N[C@@H](Cc1cc(I)c(Oc2ccc(O)c(I)c2)c(I)c1)C(=O)O
inactive: activation [1] 5% | max response [2] -3.23% | Potency [3] | max response [4] -4.18%

OC[C@H]1O[C@@](CO)(O[C@H]2O[C@H](CO)[C@@H](O)[C@H](O)[C@H]2O)[C@@H](O)[C@@H]1O
inactive: activation [5] 1.69% | max response [2] 0.569% | Potency [3] | max response [4] -5.77%

OC[C@H]1O[C@@H]2O[C@H]3[C@H](O)[C@@H](O)[C@@H](O[C@H]4[C@H](O)[C@@H](O)[C@@H](O[C@H]5[C@H](O)[C@@H](O)[C@@H](O[C@H]6[C@H](O)[C@@H](O)[C@@H](O[C@H]7[C@H](O)[C@@H](O)[C@@H](O[C@H]1[C@H](O)[C@H]2O)O[C@@H]7CO)O[C@@H]6CO)O[C@@H]5CO)O[C@@H]4CO)O[C@@H]3CO
inactive: Potency [6] | Potency [7] | Potency [8] | Potency [9] | Potency [10] | activation [5] 1.89% and -0.569% | max response [2] -0.429% and -5.48% | Potency [11] | Potency [3] | outcome [12] | max response [4] -2.78% and 5.87%

NCCN
inactive: activation [1] 3.88% | Potency [7] | Potency [8] | Potency [9] | activation [5] -1.15% | max response [2] -6.55% | Potency [11] | Potency [3] | outcome [12] | max response [4] -3.91%

C[C@H]1O[C@@H](O[C@H]2[C@@H](O)C[C@H](O[C@H]3[C@@H](O)C[C@H](O[C@H]4CC[C@@]5(C)[C@H](CC[C@@H]6[C@@H]5C[C@@H](O)[C@]5(C)[C@@H](C7=CC(=O)OC7)CC[C@]65O)C4)O[C@@H]3C)O[C@@H]2C)C[C@H](O)[C@@H]1O
active: Potency [9] 0.376 µM | Potency [11] 9.44 µM
inactive: activation [5] 2.26% and 1.31% | max response [2] 3.82% and -3.75% | Potency [3]

CC/C=C\C/C=C\C/C=C\CCCCCCCC(=O)O
active: Potency [6] 42.2 µM
inactive: Potency [7] | Potency [8] | Potency [9] | activation [5] 0.211% | max response [2] 20% | Potency [11] | outcome [12] | max response [4] -3.01%

CCOC(C)OCC
inactive: Potency [9] | activation [5] -0.455% | max response [2] -1.13% | Potency [11] | Potency [3] | outcome [12] | max response [4] -4.14%

O=C(OCc1ccccc1)c1ccc(O)cc1
inactive: activation [1] -6.7% | activation [5] 0.611% | max response [2] -0.0988% | max response [4] -5.99%

[O-][N+](=Nc1ccccc1)c1ccccc1
inactive: activation [1] 1.25% | activation [13] 0.0708% | Potency [7] | Potency [8] | Potency [9] | max response [2] 10.8% | outcome [12] | max response [4] -2.2%

CC(C)O
inactive: Potency [7] | Potency [8] | Potency [9] | Potency [10] | activation [5] 2.92% | max response [2] -0.168% | Potency [11] | Potency [3] | outcome [12] | max response [4] 2%

CCCCC
inactive: activation [1] 2.34% | Potency [7] | Potency [8] | Potency [9] | max response [2] -0.71% | Potency [11] | Potency [3] | outcome [12] | max response [4] -14.6%

CC(C)[C@@H]1CC[C@@H](C)C[C@H]1O
inactive: Potency [6] | activation [5] -0.378% | max response [2] -1.09% | Potency [3] | max response [4] 0.622%

Cc1ccc(S(=O)(=O)O)cc1C
inactive: activation [1] -1.09% | Potency [7] | Potency [8] | Potency [9] | Potency [10] | activation [5] -1.47% | max response [2] -6.39% | Potency [3] | outcome [12] | max response [4] 12.7%

CO
inactive: activation [1] -0.522% | Potency [9] | activation [5] -0.288% | max response [2] -6.03% | Potency [11] | Potency [3] | outcome [12] | max response [4] -2.74%
